Where two headings read alike, the source gives them in different places.
What was measured:
PRKD1 = details: read-out: apparent Kd; compound concentrations:100 nM and 1000 nM (sheet 'Lestaurtinib' of Supplementary Table 1),run:Lestaurtinib_02896_R3,Plate:MR030; n = 1
PTK2B = details: read-out: apparent Kd, n = 1
SIK3 = details: read-out: apparent Kd, n = 1
SLK = details: read-out: apparent Kd, n = 1
[1] = compound concentrations:100 nM and 1000 nM (sheet 'Lestaurtinib' of Supplementary Table 1),run:Lestaurtinib_02339_R2,Plate:MR001
[2] = compound concentrations:100 nM and 1000 nM (sheet 'Lestaurtinib' of Supplementary Table 1),run:Lestaurtinib_02422_R1,Plate:MR006
[3] = compound concentrations:100 nM and 1000 nM (sheet 'Lestaurtinib' of Supplementary Table 1),run:Lestaurtinib_02443_R3,Plate:MR009
[4] = compound concentrations:100 nM and 1000 nM (sheet 'Lestaurtinib' of Supplementary Table 1),run:Lestaurtinib_02473_R3,Plate:MR010
[5] = compound concentrations:100 nM and 1000 nM (sheet 'Lestaurtinib' of Supplementary Table 1),run:Lestaurtinib_02496_R1,Plate:MR013
[6] = compound concentrations:100 nM and 1000 nM (sheet 'Lestaurtinib' of Supplementary Table 1),run:Lestaurtinib_02496_R2,Plate:MR013
[7] = compound concentrations:100 nM and 1000 nM (sheet 'Lestaurtinib' of Supplementary Table 1),run:Lestaurtinib_02496_R3,Plate:MR013
[8] = compound concentrations:100 nM and 1000 nM (sheet 'Lestaurtinib' of Supplementary Table 1),run:Lestaurtinib_02748_R1,Plate:MR024
[9] = compound concentrations:100 nM and 1000 nM (sheet 'Lestaurtinib' of Supplementary Table 1),run:Lestaurtinib_03172_R3,Plate:MR031
[10] = compound concentrations:100 nM and 1000 nM (sheet 'Lestaurtinib' of Supplementary Table 1),run:Lestaurtinib_02367_R3,Plate:MR003
[11] = compound concentrations:100 nM and 1000 nM (sheet 'Lestaurtinib' of Supplementary Table 1),run:Lestaurtinib_02381_R3,Plate:MR004
[12] = compound concentrations:100 nM and 1000 nM (sheet 'Lestaurtinib' of Supplementary Table 1),run:Lestaurtinib_02422_R3,Plate:MR006
[13] = compound concentrations:100 nM and 1000 nM (sheet 'Lestaurtinib' of Supplementary Table 1),run:Lestaurtinib_02438_R2,Plate:MR008
[14] = compound concentrations:100 nM and 1000 nM (sheet 'Lestaurtinib' of Supplementary Table 1),run:Lestaurtinib_02482_R3,Plate:MR011
[15] = compound concentrations:100 nM and 1000 nM (sheet 'Lestaurtinib' of Supplementary Table 1),run:Lestaurtinib_02566_R3,Plate:MR014
[16] = compound concentrations:100 nM and 1000 nM (sheet 'Lestaurtinib' of Supplementary Table 1),run:Lestaurtinib_02577_R2,Plate:MR016
[17] = compound concentrations:100 nM and 1000 nM (sheet 'Lestaurtinib' of Supplementary Table 1),run:Lestaurtinib_02577_R3,Plate:MR016
[18] = compound concentrations:100 nM and 1000 nM (sheet 'Lestaurtinib' of Supplementary Table 1),run:Lestaurtinib_02584_R2,Plate:MR017
[19] = compound concentrations:100 nM and 1000 nM (sheet 'Lestaurtinib' of Supplementary Table 1),run:Lestaurtinib_02584_R3,Plate:MR017

## Lestaurtinib
PRKD1
  potency estimated from few doses: 0.141 µM
PTK2B; [1]
  potency estimated from few doses: 0.971 µM
PTK2B; [2]
  potency estimated from few doses: 0.859 µM
PTK2B; compound concentrations:100 nM and 1000 nM (sheet 'Lestaurtinib' of Supplementary Table 1),run:Lestaurtinib_02437_R3,Plate:MR007
  potency estimated from few doses: 0.8 µM
PTK2B; [3]
  potency estimated from few doses: 0.928 µM
PTK2B; [4]
  potency estimated from few doses: 0.0584 µM
PTK2B; compound concentrations:100 nM and 1000 nM (sheet 'Lestaurtinib' of Supplementary Table 1),run:Lestaurtinib_02487_R1,Plate:MR012
  potency estimated from few doses: 0.209 µM
PTK2B; [5]
  potency estimated from few doses: 0.974 µM
PTK2B; [6]
  potency estimated from few doses: 0.703 µM
PTK2B; [7]
  potency estimated from few doses: 0.966 µM
PTK2B; compound concentrations:100 nM and 1000 nM (sheet 'Lestaurtinib' of Supplementary Table 1),run:Lestaurtinib_02572_R1,Plate:MR015
  potency estimated from few doses: 0.615 µM
PTK2B; compound concentrations:100 nM and 1000 nM (sheet 'Lestaurtinib' of Supplementary Table 1),run:Lestaurtinib_02572_R2,Plate:MR015
  potency estimated from few doses: 0.666 µM
PTK2B; [8]
  potency estimated from few doses: 0.954 µM
PTK2B; [9]
  potency estimated from few doses: 1.24 µM
SIK3; compound concentrations:100 nM and 1000 nM (sheet 'Lestaurtinib' of Supplementary Table 1),run:Lestaurtinib_02339_R3,Plate:MR001
  potency estimated from few doses: 1.99 µM
SIK3; [10]
  potency estimated from few doses: 2.18 µM
SIK3; compound concentrations:100 nM and 1000 nM (sheet 'Lestaurtinib' of Supplementary Table 1),run:Lestaurtinib_02381_R2,Plate:MR004
  potency estimated from few doses: 2.12 µM
SIK3; [11]
  potency estimated from few doses: 1.93 µM
SIK3; compound concentrations:100 nM and 1000 nM (sheet 'Lestaurtinib' of Supplementary Table 1),run:Lestaurtinib_02407_R3,Plate:MR005
  potency estimated from few doses: 1.89 µM
SIK3; compound concentrations:100 nM and 1000 nM (sheet 'Lestaurtinib' of Supplementary Table 1),run:Lestaurtinib_02422_R2,Plate:MR006
  potency estimated from few doses: 1.76 µM
SIK3; [12]
  potency estimated from few doses: 1.57 µM
SIK3; compound concentrations:100 nM and 1000 nM (sheet 'Lestaurtinib' of Supplementary Table 1),run:Lestaurtinib_02437_R2,Plate:MR007
  potency estimated from few doses: 1.4 µM
SIK3; compound concentrations:100 nM and 1000 nM (sheet 'Lestaurtinib' of Supplementary Table 1),run:Lestaurtinib_02438_R1,Plate:MR008
  potency estimated from few doses: 1.8 µM
SIK3; [13]
  potency estimated from few doses: 1.72 µM
SIK3; compound concentrations:100 nM and 1000 nM (sheet 'Lestaurtinib' of Supplementary Table 1),run:Lestaurtinib_02438_R3,Plate:MR008
  potency estimated from few doses: 1.33 µM
SIK3; compound concentrations:100 nM and 1000 nM (sheet 'Lestaurtinib' of Supplementary Table 1),run:Lestaurtinib_02443_R1,Plate:MR009
  potency estimated from few doses: 1.97 µM
SIK3; compound concentrations:100 nM and 1000 nM (sheet 'Lestaurtinib' of Supplementary Table 1),run:Lestaurtinib_02443_R2,Plate:MR009
  potency estimated from few doses: 1.96 µM
SIK3; [3]
  potency estimated from few doses: 0.964 µM
SIK3; [4]
  potency estimated from few doses: 1.24 µM
SIK3; [14]
  potency estimated from few doses: 1.57 µM
SIK3; compound concentrations:100 nM and 1000 nM (sheet 'Lestaurtinib' of Supplementary Table 1),run:Lestaurtinib_02487_R2,Plate:MR012
  potency estimated from few doses: 1.7 µM
SIK3; [5]
  potency estimated from few doses: 0.956 µM
SIK3; [7]
  potency estimated from few doses: 1.3 µM
SIK3; compound concentrations:100 nM and 1000 nM (sheet 'Lestaurtinib' of Supplementary Table 1),run:Lestaurtinib_02566_R1,Plate:MR014
  potency estimated from few doses: 1.42 µM
SIK3; [15]
  potency estimated from few doses: 1.46 µM
SIK3; compound concentrations:100 nM and 1000 nM (sheet 'Lestaurtinib' of Supplementary Table 1),run:Lestaurtinib_02577_R1,Plate:MR016
  potency estimated from few doses: 1.59 µM
SIK3; [16]
  potency estimated from few doses: 1.63 µM
SIK3; [17]
  potency estimated from few doses: 1.96 µM
SIK3; [18]
  potency estimated from few doses: 1.42 µM
SIK3; [19]
  potency estimated from few doses: 1.3 µM
SIK3; compound concentrations:100 nM and 1000 nM (sheet 'Lestaurtinib' of Supplementary Table 1),run:Lestaurtinib_02601_R1,Plate:MR018
  potency estimated from few doses: 1.82 µM
SIK3; compound concentrations:100 nM and 1000 nM (sheet 'Lestaurtinib' of Supplementary Table 1),run:Lestaurtinib_02601_R2,Plate:MR018
  potency estimated from few doses: 1.65 µM
SIK3; compound concentrations:100 nM and 1000 nM (sheet 'Lestaurtinib' of Supplementary Table 1),run:Lestaurtinib_02606_R2,Plate:MR019
  potency estimated from few doses: 1.76 µM
SIK3; compound concentrations:100 nM and 1000 nM (sheet 'Lestaurtinib' of Supplementary Table 1),run:Lestaurtinib_02624_R1,Plate:MR020
  potency estimated from few doses: 1.91 µM
SIK3; compound concentrations:100 nM and 1000 nM (sheet 'Lestaurtinib' of Supplementary Table 1),run:Lestaurtinib_02724_R1,Plate:MR021
  potency estimated from few doses: 1.3 µM
SIK3; compound concentrations:100 nM and 1000 nM (sheet 'Lestaurtinib' of Supplementary Table 1),run:Lestaurtinib_02724_R2,Plate:MR021
  potency estimated from few doses: 1.32 µM
SIK3; compound concentrations:100 nM and 1000 nM (sheet 'Lestaurtinib' of Supplementary Table 1),run:Lestaurtinib_02724_R3,Plate:MR021
  potency estimated from few doses: 1.35 µM
SIK3; compound concentrations:100 nM and 1000 nM (sheet 'Lestaurtinib' of Supplementary Table 1),run:Lestaurtinib_02741_R2,Plate:MR023
  potency estimated from few doses: 1.3 µM
SIK3; [8]
  potency estimated from few doses: 1.41 µM
SIK3; compound concentrations:100 nM and 1000 nM (sheet 'Lestaurtinib' of Supplementary Table 1),run:Lestaurtinib_02748_R2,Plate:MR024
  potency estimated from few doses: 1.49 µM
SIK3; compound concentrations:100 nM and 1000 nM (sheet 'Lestaurtinib' of Supplementary Table 1),run:Lestaurtinib_02752_R1,Plate:MR025
  potency estimated from few doses: 1.43 µM
SIK3; compound concentrations:100 nM and 1000 nM (sheet 'Lestaurtinib' of Supplementary Table 1),run:Lestaurtinib_02752_R2,Plate:MR025
  potency estimated from few doses: 1.72 µM
SIK3; compound concentrations:100 nM and 1000 nM (sheet 'Lestaurtinib' of Supplementary Table 1),run:Lestaurtinib_02765_R2,Plate:MR026
  potency estimated from few doses: 1.36 µM
SIK3; compound concentrations:100 nM and 1000 nM (sheet 'Lestaurtinib' of Supplementary Table 1),run:Lestaurtinib_02766_R1,Plate:MR027
  potency estimated from few doses: 1.13 µM
SIK3; compound concentrations:100 nM and 1000 nM (sheet 'Lestaurtinib' of Supplementary Table 1),run:Lestaurtinib_02768_R3,Plate:MR028
  potency estimated from few doses: 1.51 µM
SIK3; compound concentrations:100 nM and 1000 nM (sheet 'Lestaurtinib' of Supplementary Table 1),run:Lestaurtinib_02795_R1,Plate:MR022
  potency estimated from few doses: 2.15 µM
SIK3; compound concentrations:100 nM and 1000 nM (sheet 'Lestaurtinib' of Supplementary Table 1),run:Lestaurtinib_02802_R1,Plate:MR029
  potency estimated from few doses: 1.99 µM
SIK3; compound concentrations:100 nM and 1000 nM (sheet 'Lestaurtinib' of Supplementary Table 1),run:Lestaurtinib_02802_R3,Plate:MR029
  potency estimated from few doses: 1.72 µM
SIK3; compound concentrations:100 nM and 1000 nM (sheet 'Lestaurtinib' of Supplementary Table 1),run:Lestaurtinib_02896_R3,Plate:MR030
  potency estimated from few doses: 1.21 µM
SIK3; compound concentrations:100 nM and 1000 nM (sheet 'Lestaurtinib' of Supplementary Table 1),run:Lestaurtinib_03172_R1,Plate:MR031
  potency estimated from few doses: 1.42 µM
SIK3; compound concentrations:100 nM and 1000 nM (sheet 'Lestaurtinib' of Supplementary Table 1),run:Lestaurtinib_03172_R2,Plate:MR031
  potency estimated from few doses: 1.54 µM
SIK3; [9]
  potency estimated from few doses: 1.13 µM
SIK3; compound concentrations:100 nM and 1000 nM (sheet 'Lestaurtinib' of Supplementary Table 1),run:Lestaurtinib_03252_R1,Plate:MR032
  potency estimated from few doses: 1.35 µM
SIK3; compound concentrations:100 nM and 1000 nM (sheet 'Lestaurtinib' of Supplementary Table 1),run:Lestaurtinib_03252_R2,Plate:MR032
  potency estimated from few doses: 1.13 µM
SIK3; compound concentrations:100 nM and 1000 nM (sheet 'Lestaurtinib' of Supplementary Table 1),run:Lestaurtinib_03260_R2,Plate:MR033
  potency estimated from few doses: 1.42 µM
SLK; [1]
  potency estimated from few doses: 0.859 µM
SLK; compound concentrations:100 nM and 1000 nM (sheet 'Lestaurtinib' of Supplementary Table 1),run:Lestaurtinib_02364_R2,Plate:MR002
  potency estimated from few doses: 1.54 µM
SLK; compound concentrations:100 nM and 1000 nM (sheet 'Lestaurtinib' of Supplementary Table 1),run:Lestaurtinib_02364_R3,Plate:MR002
  potency estimated from few doses: 1.37 µM
SLK; compound concentrations:100 nM and 1000 nM (sheet 'Lestaurtinib' of Supplementary Table 1),run:Lestaurtinib_02367_R1,Plate:MR003
  potency estimated from few doses: 1.35 µM
SLK; compound concentrations:100 nM and 1000 nM (sheet 'Lestaurtinib' of Supplementary Table 1),run:Lestaurtinib_02367_R2,Plate:MR003
  potency estimated from few doses: 1.3 µM
SLK; [10]
  potency estimated from few doses: 1.53 µM
SLK; [11]
  potency estimated from few doses: 1.21 µM
SLK; compound concentrations:100 nM and 1000 nM (sheet 'Lestaurtinib' of Supplementary Table 1),run:Lestaurtinib_02407_R2,Plate:MR005
  potency estimated from few doses: 1.67 µM
SLK; [2]
  potency estimated from few doses: 1.15 µM
SLK; [12]
  potency estimated from few doses: 1.36 µM
SLK; [13]
  potency estimated from few doses: 1.42 µM
SLK; [3]
  potency estimated from few doses: 0.992 µM
SLK; [14]
  potency estimated from few doses: 1.42 µM
SLK; [6]
  potency estimated from few doses: 1.31 µM
SLK; [7]
  potency estimated from few doses: 1.62 µM
SLK; [15]
  potency estimated from few doses: 1.13 µM
SLK; compound concentrations:100 nM and 1000 nM (sheet 'Lestaurtinib' of Supplementary Table 1),run:Lestaurtinib_02572_R3,Plate:MR015
  potency estimated from few doses: 1.79 µM
SLK; [16]
  potency estimated from few doses: 1.32 µM
SLK; [17]
  potency estimated from few doses: 0.997 µM
SLK; [18]
  potency estimated from few doses: 1.32 µM
SLK; [19]
  potency estimated from few doses: 1.58 µM

Reference: PMC11062922 (Nature Chemical Biology, 2023)
